Structures can show the parent of a compound that is named as a salt.
tested on: MDA-MB-468; test: phospho-S6 immunofluorescence (DAPI-normalised), per-plate z-score; higher = higher phospho-S6 signal (less pathway suppression); settings: co-treatment: GDC0941 450 nM; 24 h
Experimental: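 GPCR-targeted compound library (MedChemExpress HY-L006) tested on MDA-MB-468 PTEN-null TNBC cells in 384-well plates at 0.1, 1 or 10 uM, combined with vehicle, GDC0941 450 nM or lapatinib 1 uM, for 24 h. Phospho-S6 (S240/244) immunofluorescence normalised to DAPI and expressed as a per-plate z-score; values are the mean of biological triplicates.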

| SMILES | phospho-S6 immunofluorescence (z-score) |
| --- | --- |
| CCOC(=O)N1CCC(NCCNC(=O)c2ccccc2C)CC1 (compound 10 µM) | 0.96 |
| CC(C)(C)C(=O)C(=Nc1ccc(Cl)cc1)NNc1ccc(Cl)cc1 (compound 10 µM) | -3.52 |
| CNCCc1ccccn1 [Betahistine (dihydrochloride)] (compound 10 µM) | -1.02 |
| O=C1NCCN1CCN1CCC(c2cn(-c3ccc(F)cc3)c3ccc(Cl)cc23)CC1 [Sertindole] (compound 10 µM) | -4.7 |
| CN1CCC(=C2c3ccccc3C=Cc3ccccc32)CC1 [Cyproheptadine (hydrochloride)] (compound 10 µM) | -0.64 |
| Cc1c(C(=O)NN2CCCCC2)nn(-c2ccc(Cl)cc2Cl)c1-c1ccc(Cl)cc1 [Rimonabant (Hydrochloride)] (compound 10 µM) | -3.49 |
| C[C@@H](O)[C@@H]1NC(=O)[C@H](CCCCN)NC(=O)[C@@H](Cc2c[nH]c3ccccc23)NC(=O)[C@H](Cc2ccccc2)NC(=O)[C@@H](NC(=O)[C@H](N)Cc2ccccc2)CSSC[C@@H](C(=O)N[C@H](CO)[C@@H](C)O)NC1=O [Octreotide (acetate)] (compound 10 µM) | 0.59 |
| O=c1ccn([C@@H]2O[C@H](COP(=O)(O)OP(=O)(O)OP(=O)(O)OP(=O)(O)OC[C@H]3O[C@@H](n4ccc(=O)[nH]c4=O)[C@H](O)[C@@H]3O)[C@@H](O)[C@H]2O)c(=O)[nH]1 [Diquafosol (tetrasodium)] (compound 10 µM) | 0.01 |
| C[C@@H]1CCCN1CCc1cc2cc(-c3ccc(C#N)cc3)ccc2o1 (compound 10 µM) | -3.3 |
